# In the supplement of paper PMC12282887:
# ± gives the standard deviation of the averaged measurements.
# Columns and labels:
# Experiment in all cases: promoter activity interaction Z-score (Lux/OD deviation from empty-vector control); higher = stronger promoter induction by the compound
# [1] = tested on: E. coli BW25113 acrABp lux reporter
# Outline: (§1)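 Wild-type E. coli BW25113 and three single-gene deletion strains, each carrying a low-copy luxCDABE promoter reporter, were grown at 37°C in 40 µl LB Lennox per well of a 384-well plate. Every compound was applied at four 1:2 dilutions in biological duplicates, and OD600 and luminescence were read every 30 min for 12 h. Integration covered 0–8 h for wild type and 1–9 h for deletion strains, and wells under 10% of the median growth value were removed. Scores are Z-transformed residuals of growth-normalised luminescence fitted against a control.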
# [2] = tested on: E. coli BW25113 micFp lux reporter
# Outline: as §1
# [3] = tested on: E. coli BW25113 ompFp lux reporter
# Outline: as §1
# [4] = tested on: E. coli BW25113 robp lux reporter
# Outline: as §1
# [5] = tested on: E. coli BW25113 soxSp lux reporter
# Outline: as §1
# [6] = tested on: E. coli BW25113 tolCp lux reporter
# Outline: as §1
# [7] = 1.9 µg/ml, genetic background: wild type
# [8] = 1.9 µg/ml, genetic background: ΔmarA
# [9] = 1.9 µg/ml, genetic background: Δrob
# [10] = 1.9 µg/ml, genetic background: ΔsoxS
# [11] = 3.7 µg/ml, genetic background: wild type
# [12] = 3.7 µg/ml, genetic background: ΔmarA
# [13] = 3.7 µg/ml, genetic background: Δrob
# [14] = 3.7 µg/ml, genetic background: ΔsoxS
# [15] = 7.4 µg/ml, genetic background: wild type
# [16] = 7.4 µg/ml, genetic background: ΔmarA
# [17] = 7.4 µg/ml, genetic background: Δrob
# [18] = 7.4 µg/ml, genetic background: ΔsoxS
smiles,measurement,setting,value
CCCCCCCCCCCCC[N+](C)(C)Cc1ccccc1 [Benzalkonium],promoter activity interaction Z-score,[1]; [7],-0.513 ± 0.068
same,promoter activity interaction Z-score,[1]; [8],-0.237 ± 0.34
same,promoter activity interaction Z-score,[1]; [9],-0.388 ± 0.4
same,promoter activity interaction Z-score,[1]; [10],0.294 ± 0.89
same,promoter activity interaction Z-score,[1]; [11],-0.16 ± 0.06
same,promoter activity interaction Z-score,[1]; [12],-0.795 ± 0.15
same,promoter activity interaction Z-score,[1]; [13],-0.554 ± 0.18
same,promoter activity interaction Z-score,[1]; [14],0.231 ± 0.94
same,promoter activity interaction Z-score,[1]; [15],-0.426 ± 0.23
same,promoter activity interaction Z-score,[1]; [16],-0.878 ± 0.33
same,promoter activity interaction Z-score,[1]; [17],-0.727 ± 0.24
same,promoter activity interaction Z-score,[1]; [18],0.0433 ± 0.71
same,promoter activity interaction Z-score,[2]; [7],-0.76 ± 0.023
same,promoter activity interaction Z-score,[2]; [8],0.0652 ± 0.0013
same,promoter activity interaction Z-score,[2]; [9],0.0861 ± 0.12
same,promoter activity interaction Z-score,[2]; [10],0.559 ± 0.1
same,promoter activity interaction Z-score,[2]; [11],-0.0239 ± 0.31
same,promoter activity interaction Z-score,[2]; [12],0.0187 ± 0.025
same,promoter activity interaction Z-score,[2]; [13],-0.0547 ± 0.088
same,promoter activity interaction Z-score,[2]; [14],0.312 ± 0.19
same,promoter activity interaction Z-score,[2]; [15],-0.0221 ± 0.06
same,promoter activity interaction Z-score,[2]; [16],0.112 ± 0.063
same,promoter activity interaction Z-score,[2]; [17],-0.178 ± 0.013
same,promoter activity interaction Z-score,[2]; [18],0.584 ± 0.26
same,promoter activity interaction Z-score,[3]; [7],-0.908 ± 0.23
same,promoter activity interaction Z-score,[3]; [8],-0.356 ± 0.42
same,promoter activity interaction Z-score,[3]; [9],-1.25 ± 0.58
same,promoter activity interaction Z-score,[3]; [10],-0.386 ± 0.51
same,promoter activity interaction Z-score,[3]; [11],-0.513 ± 0.059
same,promoter activity interaction Z-score,[3]; [12],-0.652 ± 0.036
same,promoter activity interaction Z-score,[3]; [13],-1.38 ± 0.51
same,promoter activity interaction Z-score,[3]; [14],-0.498 ± 0.53
same,promoter activity interaction Z-score,[3]; [15],-0.731 ± 0.65
same,promoter activity interaction Z-score,[3]; [16],-1.05 ± 0.44
same,promoter activity interaction Z-score,[3]; [17],-1.75 ± 0.21
same,promoter activity interaction Z-score,[3]; [18],-0.339 ± 0.55
same,promoter activity interaction Z-score,[4]; [7],-1.53 ± 0.13
same,promoter activity interaction Z-score,[4]; [8],-0.233 ± 0.25
same,promoter activity interaction Z-score,[4]; [9],-0.222 ± 1.1
same,promoter activity interaction Z-score,[4]; [10],-0.27 ± 0.21
same,promoter activity interaction Z-score,[4]; [11],-0.668 ± 0.089
same,promoter activity interaction Z-score,[4]; [12],-0.453 ± 0.016
same,promoter activity interaction Z-score,[4]; [13],-0.648 ± 0.67
same,promoter activity interaction Z-score,[4]; [14],-0.627 ± 0.58
same,promoter activity interaction Z-score,[4]; [15],-0.364 ± 0.19
same,promoter activity interaction Z-score,[4]; [16],-0.432 ± 0.13
same,promoter activity interaction Z-score,[4]; [17],-0.777 ± 0.35
same,promoter activity interaction Z-score,[4]; [18],-0.0429 ± 0.032
same,promoter activity interaction Z-score,[5]; [7],-0.311 ± 0.12
same,promoter activity interaction Z-score,[5]; [8],0.435 ± 0.12
same,promoter activity interaction Z-score,[5]; [9],0.153 ± 0.081
same,promoter activity interaction Z-score,[5]; [10],0.8 ± 0.97
same,promoter activity interaction Z-score,[5]; [11],-0.00893 ± 0.087
same,promoter activity interaction Z-score,[5]; [12],0.517 ± 0.017
same,promoter activity interaction Z-score,[5]; [13],-0.0801 ± 0.15
same,promoter activity interaction Z-score,[5]; [14],0.388 ± 0.66
same,promoter activity interaction Z-score,[5]; [15],-0.156 ± 0.16
same,promoter activity interaction Z-score,[5]; [16],0.256 ± 0.12
same,promoter activity interaction Z-score,[5]; [17],-0.261 ± 0.034
same,promoter activity interaction Z-score,[5]; [18],0.23 ± 0.41
same,promoter activity interaction Z-score,[6]; [7],-0.208 ± 0.53
same,promoter activity interaction Z-score,[6]; [8],1.08 ± 0.12
same,promoter activity interaction Z-score,[6]; [9],1.06 ± 0.98
same,promoter activity interaction Z-score,[6]; [10],0.966 ± 0.54
same,promoter activity interaction Z-score,[6]; [11],-0.106 ± 0.92
same,promoter activity interaction Z-score,[6]; [12],1.89 ± 1.1
same,promoter activity interaction Z-score,[6]; [13],-0.289 ± 0.39
same,promoter activity interaction Z-score,[6]; [14],0.246 ± 0.11
same,promoter activity interaction Z-score,[6]; [15],0.0455 ± 1.8
same,promoter activity interaction Z-score,[6]; [16],0.506 ± 0.55
same,promoter activity interaction Z-score,[6]; [17],-0.0996 ± 0.22
same,promoter activity interaction Z-score,[6]; [18],1.32 ± 2
same,promoter activity interaction Z-score,"[6]; 14.9 µg/ml, genetic background: ΔsoxS",1.08 ± 0.5
